Screening results deposited in PubChem BioAssay by National Center for Advancing Translational Sciences (NCATS).
BLM inh: qHTS Assay for Inhibitors of Bloom's syndrome helicase (BLM); RecQ-like DNA helicase BLM (Homo sapiens), P54132; recombinant BLM DNA unwinding, fluorescence dequenching; Potency, µM (titrated, usually from 56.1 µM), for the others: at the highest dose activity change, negative = inhibition, usual class: inhibitors; hit rate 0.2% among 350,000; AID 2528, 2010;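 note: plate controls were vehicle for no effect and no enzyme for full effect; nearly all actives have a fitted effect of over 35% in size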
FEN1 inhibitor: qHTS Assay for the Inhibitors of Human Flap endonuclease 1 (FEN1); P39748; Recombinant FEN1 flap cleavage, fluorescence, 15 min; Potency, µM (highest dose often 114 µM), for inactives: at the highest dose activity change, negative = inhibition, hits mostly inhibitors; hit rate 0.35% among 390,000; AID 588795, 2011; note: nearly all actives have a fitted effect of over 65% in size
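Concentration–response screening of FEN1 (10 nM): 15 min compound preincubation at room temperature, reaction started with 50 nM substrate and read at 0 and 15 min. Corrected, normalized data were fitted by a four-parameter Hill equation.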
WRN helicase inh: qHTS for Inhibitors of WRN Helicase; hit rate 0.46% among 360,000; Potency, µM (titrated, usually from 114 µM), for the others: at the top dose activity change, negative = inhibition, most hits filed as inhibitors; WRN helicase unwinding, fluorescent forked duplex, kinetic; Bifunctional 3'-5' exonuclease/ATP-dependent helicase WRN (Homo sapiens), Q14191; note: nearly all actives have a fitted effect of over 55% in size
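Fluorescence dequenching readout, ex 525 nm/em 598 nm, kinetic mode: forked duplex DNA (100 nM final) with adjacent fluorophore and quencher unwound by WRN (20 nM final) with 2 mM ATP. Compound preincubation 15 min, room temperature.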
L3MBTL1 block: qHTS Assay for the Inhibitors of L3MBTL1; Lethal(3)malignant brain tumor-like protein 1 (Homo sapiens), Q9Y468; AlphaScreen L3MBTL1–H3K9me1 peptide binding; Potency, µM (highest dose often 57.1 µM), for inactives: top-dose activity, negative = inhibition, usual class: inhibitors; hit rate 0.66% among 230,000; note: nearly all actives have a fitted effect of over 60% in size
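First, the protein-peptide complex forms for 30 min at room temperature (L3MBTL1 50 nM, biotinylated H3K9me1 peptide 75 nM). Next, compounds are pin-transferred and incubated 30 min. Finally, AlphaScreen beads are added and read after 30 min.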
RECQ1 helicase: qHTS Assay for Inhibitors of RecQ-Like Dna Helicase 1 (RECQ1); Potency, µM (doses to about 57.3 µM), without a hit: top-dose activity, negative = inhibition, most hits filed as inhibitors; AID 2549, 2010; ATP-dependent DNA helicase Q1 (Homo sapiens), P46063; hit rate 0.54% among 240,000; RECQ1 DNA unwinding, red fluorescence kinetic read;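 note: plate controls were vehicle for no effect and no enzyme for full effect; nearly all actives have a fitted effect of over 30% in size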
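50 nM RECQ1T1 preincubated 15 min with compound in Tris pH 8.0 buffer with MgCl2, DTT, Tween-20 and 2.5 ug/ml poly(dI-dC); started with 200 nM TAMRA/BHQ-2 forked duplex and 2 mM ATP. Unwinding read as fluorescence (525/598 nm), two reads 2 h apart.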
* marks the source's active call; other numbers are inactive results; i = inactive; ? = inconclusive; / = no result given; [ ] = dose if it differs, or a comment. The list is not random: actives were taken first. Their share in the collection is about 0.99%. Calls come from the whole dose curve; as a rule, active = well fitted curve in the direction sought with a large enough effect; inconclusive = small, poorly fitted or top-dose-only effect, or another doubt; inactive = no such curve, though single readings can be large; an effect the other way counts as inactive or inconclusive. Unless noted, % is set by controls: 0 for no effect and ±100 for the full control effect; potency is the fitted concentration of half-maximal effect.

SMILES	BLM inh	FEN1 inhibitor	WRN helicase inh	L3MBTL1 block	RECQ1 helicase
CC(=O)N1CCc2c(sc(NC(=O)C3CC3)c2-c2nc3ccccc3s2)C1	-10%	?	-14%	-8%	i
CC(=O)Nc1ccc(NC(=O)CSc2nnc(NC(=O)c3ccc(Br)o3)s2)cc1	-8%	-34%	56µM*	/	/
NS(=O)(=O)c1ccc(N=Nc2ccc(=O)[nH]c2O)cc1	-3%	79µM*	50µM*	?	0%
O=[N+]([O-])c1ccc(Nc2nc(NC3CCCCC3)nc(N3CCCC3)n2)cc1	28µM*	-6%	3%	/	-8%
Cc1c(Cl)cccc1-n1nc(C)c2c(C)cc(=O)n(CC(=O)NCc3ccccc3)c21	-1%	20%	/	/	/
Cc1cccc(Cn2c(=O)n(CC3CCC(C(=O)N4CCC(C)CC4)CC3)c(=O)c3sccc32)c1 (centres undefined)	-6%	1%	/	/	/
Cc1ccc(-n2c(Cl)c(Cl)nc(Cl)c2=O)cc1	-5%	-30%	22µM*	0%	-10%
Nc1ccc(N)c(Cl)c1	/	/	/	/	22µM*
N#Cc1cc(Sc2ccccn2)c([N+](=O)[O-])cc1C#N	-7%	-3%	-35%	/	?
O=C(O)c1ccnc2c(O)cccc12	/	/	/	13µM*	/
O=C(O)c1[nH]c2ccccc2c1C(c1ccccc1)c1c(C(=O)O)[nH]c2ccccc12	6%	-4%	-16%	-9%	/
Cc1ccc(-c2ccc(/C=C3/NC(=O)NC3=O)o2)cc1[N+](=O)[O-]	-21%	-21%	-29%	-5%	28µM*
CCN(C(=O)C(C)N1C(=O)/C(=C/c2ccco2)SC1=S)C1CCS(=O)(=O)C1 (centres undefined)	-22%	?	50µM*	/	/
COc1ccc(S(=O)(=O)NCc2nc(-c3ccccc3)no2)cc1	2%	-7%	/	/	/
COc1ccccc1CNc1nc(-c2ccc(C(=O)N(C)C)cc2)nc2ccccc12	-3%	/	/	/	-12%
COc1ccc(/C=C2\SC(=O)NC2=S)cc1OC	-18%	-21%	?	-11%	32µM*
Cc1nc(NC(=O)/C=C/c2ccco2)sc1C	-23%	1%	-32%	?	-3%
COc1cc(/C=C2/SC(=S)NC2=O)ccc1OS(=O)(=O)c1ccc(C)cc1	-17%	79µM*	?	-6%	-27%
O=C(Cn1cc([N+](=O)[O-])cn1)N1CCN(Cc2ccc3c(c2)OCO3)CC1	1%	-7%	-7%	/	/
c1cnc2c(c1)ccc1cccnc12	17%	?	-6%	3.2µM*	-5%
O=C1OC2(c3cc(Br)c(O)c(Br)c3Oc3c2cc(Br)c(O)c3Br)c2c(Cl)c(Cl)c(Cl)c(Cl)c21	/	/	/	/	5µM*
Cc1ccc(C)c(S(=O)(=O)Nc2cc(SCC(=O)O)c(O)c3ccccc23)c1	16µM*	56µM*	18µM*	?	0%
CCC[N+](C)(C)c1ccc(/C=C/c2ccnc3ccccc23)cc1	/	32µM*	/	/	/
COC/C=C/C1=CC2=CC(=O)C(C)(OC(=O)c3ccco3)C(=O)C2=CO1 (centres undefined)	-14%	/	/	/	28µM*
CCOc1ccccc1N(CC(=O)Nc1ccc(C)cc1)S(C)(=O)=O	-2%	-10%	3%	-2%	-5%
SMILES	BLM inh	FEN1 inhibitor	WRN helicase inh	L3MBTL1 block	RECQ1 helicase
CCOc1cc(/C=C2\SC(=S)N(NS(=O)(=O)c3ccccc3)C2=O)ccc1O	-5%	-24%	56µM*	/	/
COc1ccc2c(c1)-c1c(ssc1=S)C(C)(C)N2	-5%	-19%	-11%	20µM*	i
C#CCSc1nsc(SCC#C)c1C#N	-15%	?	50µM*	-11%	-8%
O=C(O)c1cccc(-n2sc3ccccc3c2=O)c1	/	20µM*	-26%[11.6 µM]	-5%	/
CCCCCCOC(=O)CCn1[nH]c(=O)c2ccccc2c1=O	3%	-2%	7%	0%	5%
OCCCNC(=S)Nc1ccc2nccnc2c1	1%	40µM*	7%	8%	-6%
O=C(CCCCCCCC(=O)NNC(=O)Nc1ccccc1)NNC(=O)Nc1ccccc1	28µM*	9%	-34%	-10%	-2%
